From PubChem BioAssay (EPA / NIEHS) come the findings set out here.

Read-out in assay [1]: Cyclin D2 (CCND2), CCND2 (gene 894)
The experiment in a line: LTEA_HepaRG_CCND2: Life Technologies and Expression Analysis (LTEA) Assay for Cyclin D2 (CCND2) using HepaRG (AID 2283449).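 Note: CCND2 transcript measured by TaqMan qRT-PCR and normalised to three housekeeping genes.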 The settings on record: mRNA level, 48 h; actives raise or lower the signal. The gist of the method: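 HepaRG, 48 h dosing, 8-pt half-log curve from 100 uM, 0.5% DMSO; duplicate wells. Readout: CCND2 transcript by microfluidic qRT-PCR, housekeeping-normalised; bidirectional fit vs DMSO baseline.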

Read-out in assay [2]: Cyclin Dependent Kinase Inhibitor 1A (CDKN1A), CDKN1A (gene 1026)
As to the kind of experiment: LTEA_HepaRG_CDKN1A: Life Technologies and Expression Analysis (LTEA) Assay for Cyclin Dependent Kinase Inhibitor 1A (CDKN1A) using HepaRG (AID 2283450). The settings on record: mRNA level, 48 h; actives raise or lower the signal. In a few lines:
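Read-out is CDKN1A mRNA by TaqMan qRT-PCR, normalized to three housekeeping genes and fitted in both directions against the DMSO baseline. Human HepaRG cells were treated 48 h with test chemicals up to 100 uM in half-log steps, 0.5% DMSO.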

Read-out in assay [3]: Cyclin D1 (CCND1), CCND1 (gene 595)
The experiment in a line: LTEA_HepaRG_CCND1: Life Technologies and Expression Analysis (LTEA) Assay for Cyclin D1 (CCND1) using HepaRG (AID 2283451). The settings on record: mRNA level, 48 h; actives raise or lower the signal. The gist of the method: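 HepaRG plated 48 h, medium switched to serum-free induction medium, chemicals added in duplicate (top 100 uM, half-log steps, 0.5% DMSO) for 48 h, cells lysed, RNA measured by TaqMan qRT-PCR.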

Read-out in assay [4]: catalase (CAT), CAT (gene 847)
The experiment in a line: LTEA_HepaRG_CAT: Life Technologies and Expression Analysis (LTEA) Assay for catalase (CAT) using HepaRG (AID 2283452). The settings on record: mRNA level, 48 h; actives raise or lower the signal. The gist of the method: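 HepaRG cells in serum-free induction medium, 0.5% DMSO vehicle, exposed 48 h in duplicate over 8 half-log concentrations from 100 uM. CAT mRNA measured by qRT-PCR, normalized to ACTB, GAPDH, POLR2A; bidirectional fit versus DMSO.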

Read-out in assay [5]: flavin-containing dimethylaniline monooxygenases 3 (FMO3), FMO3 (gene 2328)
The experiment in a line: LTEA_HepaRG_FMO3: Life Technologies and Expression Analysis (LTEA) Assay for flavin-containing dimethylaniline monooxygenases 3 (FMO3) using HepaRG (AID 2283453).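 For AC50: differentiated human HepaRG liver cells in serum-free induction medium.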 Particulars: mRNA level, 48 h; actives raise or lower the signal. The gist of the method: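 Eight-point concentration-response in serum-free HepaRG cultures (top 100 uM, 0.5% DMSO, 48 h). Read-out: FMO3 mRNA level normalized to three endogenous control genes, fitted bidirectionally versus vehicle.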

Read-out in assay [6]: Cytochrome P450 (CYP1A1), CYP1A1 (gene 1543)
As to the kind of experiment: LTEA_HepaRG_CYP1A1: Life Technologies and Expression Analysis (LTEA) Assay for Cytochrome P450 (CYP1A1) using HepaRG (AID 2283454). Particulars: mRNA level, 48 h; actives raise or lower the signal. The gist of the method:
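HepaRG, 48 h post-plating switched to serum-free induction medium; 8-pt conc-response (top 100 uM, half-log, 0.5% DMSO), duplicates, 48 h. Lysis in RLT, TaqMan qRT-PCR for CYP1A1; gain or loss vs DMSO.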

Read-out in assay [7]: CFLAR gene, CFLAR (gene 8837)
The experiment in a line: LTEA_HepaRG_CFLAR: Life Technologies and Expression Analysis (LTEA) Assay for CFLAR gene using HepaRG (AID 2283455). The settings on record: mRNA level, 48 h; actives raise or lower the signal. In a few lines: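 qRT-PCR read-out (Fluidigm/TaqMan) of CFLAR mRNA, normalized to three housekeeping genes, in differentiated human HepaRG cells after 48 h chemical exposure; 8-point half-log series from 100 uM in 0.5% DMSO; bidirectional curve fitting versus DMSO.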

Read-out in assay [8]: Forkhead box O1 (FOXO1), FOXO1 (gene 2308)
The experiment in a line: LTEA_HepaRG_FOXO1: Life Technologies and Expression Analysis (LTEA) Assay for Forkhead box O1 (FOXO1) using HepaRG (AID 2283456). Particulars: mRNA level, 48 h; actives raise or lower the signal. In a few lines:
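HepaRG, 48 h exposure, 8-pt half-log series from 100 uM in 0.5% DMSO, duplicates; Fluidigm qRT-PCR mRNA, housekeeping-normalised; bidirectional fit vs DMSO baseline.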

A short description of assay [9]: CEETOX_H295R_TESTO: CeeTox H295R High-throughput Steroidogenesis Assay for Testosterone (TESTO) (AID 2283457).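 For AC50: cells exposed to chemicals for 48 h before medium collection.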 Particulars: actives raise or lower the signal. In a few lines: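 H295R, passage ≤10, 48 h dosing; media extracted with MTBE → HPLC-MS/MS for testosterone; 7-pt standard curve sets LLOQ/ULOQ; bidirectional fit vs DMSO; MTT viability same wells.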
Read-out in assay [10]: growth arrest and DNA damage 45 (GADD45A), GADD45A (gene 1647)
The experiment in a line: LTEA_HepaRG_GADD45A: Life Technologies and Expression Analysis (LTEA) Assay for growth arrest and DNA damage 45 (GADD45A) using HepaRG (AID 2283458). Particulars: mRNA level, 48 h; actives raise or lower the signal. The gist of the method:
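HepaRG, 48 h exposure, 8 conc. (top 100 uM, half-log steps), 0.5% DMSO vehicle, duplicates. Read-out: qRT-PCR mRNA level, housekeeping-normalized (ACTB/GAPDH/POLR2A). Curves fit bidirectionally vs DMSO baseline.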

Read-out in assay [11]: Forkhead box O3 (FOXO3), FOXO3 (gene 2309)
The experiment in a line: LTEA_HepaRG_FOXO3: Life Technologies and Expression Analysis (LTEA) Assay for Forkhead box O3 (FOXO3) using HepaRG (AID 2283459). The settings on record: mRNA level, 48 h; actives raise or lower the signal. The gist of the method: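 qRT-PCR readout of FOXO3 transcript, normalized to three housekeeping genes (ACTB, GAPDH, POLR2A); gain or loss fitted against 0.5% DMSO vehicle. HepaRG cells, 48 h chemical exposure, 8-point half-log series, top 100 uM.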

Read-out in assay [12]: ABC Transporter (ABCB1), ABCB1 (gene 5243)
As to the kind of experiment: LTEA_HepaRG_ABCB1: Life Technologies and Expression Analysis (LTEA) Assay for ABC Transporter (ABCB1) using HepaRG (AID 2283460). Particulars: mRNA level, 48 h; actives raise or lower the signal. The gist of the method:
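HepaRG, 48 h exposure, 8-pt half-log series from 100 uM, 0.5% DMSO vehicle, duplicates. Readout: ABCB1 transcript by Fluidigm TaqMan qRT-PCR, housekeeping-normalized; bidirectional curve fit vs DMSO baseline.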

Read-out in assay [13]: growth arrest and DNA damage 45 (GADD45B), GADD45B (gene 4616)
The experiment in a line: LTEA_HepaRG_GADD45B: Life Technologies and Expression Analysis (LTEA) Assay for growth arrest and DNA damage 45 (GADD45B) using HepaRG (AID 2283461). The settings on record: mRNA level, 48 h; actives raise or lower the signal. In a few lines:
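HepaRG, ~100,000 cells/well, 48 h plating; serum-free induction medium; cpd 100 uM top, half-log x8, 0.5% DMSO, duplicate, 48 h; lysis in RLT, RNA isolation, qRT-PCR; norm ACTB/GAPDH/POLR2A; bidirectional fit vs DMSO.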

Read-out in assay [14]: ABC Transporter (ABCC3), ABCC3 (gene 8714)
As to the kind of experiment: LTEA_HepaRG_ABCC3: Life Technologies and Expression Analysis (LTEA) Assay for ABC Transporter (ABCC3) using HepaRG (AID 2283462). The settings on record: mRNA level, 48 h; actives raise or lower the signal. In a few lines: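 Human HepaRG, 48 h dosing, 8-pt half-log series from 100 uM, 0.5% DMSO vehicle, duplicates. ABCC3 mRNA by TaqMan qRT-PCR, housekeeping-normalized; bidirectional curve fit vs DMSO.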

Read-out in assay [15]: ABC Transporter (ABCB11), ABCB11 (gene 8647)
The experiment in a line: LTEA_HepaRG_ABCB11: Life Technologies and Expression Analysis (LTEA) Assay for ABC Transporter (ABCB11) using HepaRG (AID 2283463). Particulars: mRNA level, 48 h; actives raise or lower the signal. The gist of the method: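 HepaRG, 48 h exposure, 8-pt half-log CRC top 100 uM, 0.5% DMSO vehicle, duplicates. Readout: TaqMan qRT-PCR of ABCB11 mRNA, housekeeping-normalized (ACTB/GAPDH/POLR2A). Bidirectional fit vs DMSO baseline.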

Read-out in assay [16]: ABC Transporter (ABCC2), ABCC2 (gene 1244)
The experiment in a line: LTEA_HepaRG_ABCC2: Life Technologies and Expression Analysis (LTEA) Assay for ABC Transporter (ABCC2) using HepaRG (AID 2283464). The settings on record: mRNA level, 48 h; actives raise or lower the signal. In a few lines: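 HepaRG, 48 h post-plating; serum-free induction medium; cpd 8-pt, 100 uM top, half-log, 0.5% DMSO, duplicate, 48 h. Readout: ABCC2 mRNA by qRT-PCR, norm. ACTB/GAPDH/POLR2A. Bidirectional fit vs DMSO baseline.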

Read-out in assay [17]: Broad substrate specificity ATP-binding cassette transporter ABCG2 (Homo sapiens) (UniProt Q9UNQ0)
As to the kind of experiment: LTEA_HepaRG_ABCG2: Life Technologies and Expression Analysis (LTEA) Assay for ABC Transporter (ABCG2) using HepaRG (AID 2283465). The settings on record: mRNA level, 48 h; actives raise or lower the signal. The gist of the method: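 HepaRG, 48 h exposure, 8-pt half-log series from 100 uM, 0.5% DMSO vehicle, duplicates. Readout: ABCG2 transcript by qRT-PCR (Fluidigm array), housekeeping-normalized; bidirectional curve fit relative to DMSO baseline.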

Read-out in assay [18]: ATP-citrate lyase (ACLY), ACLY (gene 47)
As to the kind of experiment: LTEA_HepaRG_ACLY: Life Technologies and Expression Analysis (LTEA) Assay for ATP-citrate lyase (ACLY) using HepaRG (AID 2283466). The settings on record: mRNA level, 48 h; actives raise or lower the signal. The gist of the method: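 qRT-PCR readout of ACLY transcript after 48 h chemical treatment of HepaRG cells; expression normalized to three housekeeping genes. Eight-point half-log series, highest 100 uM, 0.5% DMSO vehicle. Gain or loss fitted against DMSO baseline.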

Read-out in assay [19]: Alkaline Phosphatase, Placental (ALPP) gene, ALPP (gene 250)
As to the kind of experiment: LTEA_HepaRG_ALPP: Life Technologies and Expression Analysis (LTEA) Assay for Alkaline Phosphatase, Placental (ALPP) gene using HepaRG (AID 2283468). The settings on record: mRNA level, 48 h; actives raise or lower the signal. In a few lines: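 HepaRG, 48 h plating then 48 h dosing, serum-free induction medium, 0.5% DMSO. 8 conc, half-log, max 100 uM, duplicates. Endpoint: ALPP transcript by qRT-PCR, housekeeping-normalized; gain or loss fitted vs DMSO.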

The source holds several records for some structures; these can differ, active in one and inactive in another. Activity calls are given as the source filed them. Rule for the calls: active = hit-call score of the fitted dose curve at least 0.9, where 1 is the maximum; inactive = score below 0.9.

Sequence of Broad substrate specificity ATP-binding cassette transporter ABCG2 (Homo sapiens) (Q9UNQ0 whole entry, looked up): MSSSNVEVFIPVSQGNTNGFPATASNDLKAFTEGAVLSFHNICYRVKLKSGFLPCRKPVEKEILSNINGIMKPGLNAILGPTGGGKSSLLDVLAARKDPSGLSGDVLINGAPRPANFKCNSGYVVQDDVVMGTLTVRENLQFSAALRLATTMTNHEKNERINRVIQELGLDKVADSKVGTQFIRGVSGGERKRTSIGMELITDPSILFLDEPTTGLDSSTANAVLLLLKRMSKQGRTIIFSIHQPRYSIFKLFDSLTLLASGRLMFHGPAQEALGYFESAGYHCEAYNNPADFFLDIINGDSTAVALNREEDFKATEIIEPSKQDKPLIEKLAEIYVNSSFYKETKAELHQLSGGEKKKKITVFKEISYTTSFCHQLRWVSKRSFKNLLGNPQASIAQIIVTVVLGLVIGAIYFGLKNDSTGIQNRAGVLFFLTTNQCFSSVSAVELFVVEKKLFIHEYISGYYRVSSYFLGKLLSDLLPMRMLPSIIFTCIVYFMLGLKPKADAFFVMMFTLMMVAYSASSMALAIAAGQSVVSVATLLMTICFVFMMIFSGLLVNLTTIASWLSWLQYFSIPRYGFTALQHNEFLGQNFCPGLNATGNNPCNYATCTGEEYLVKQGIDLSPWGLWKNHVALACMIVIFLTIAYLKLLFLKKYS

Usually AC50 stands for the concentration giving half of the maximal activity seen. In the case of `CC(=O)S[C@@H]1CC2=CC(=O)CC[C@]2(C)[C@H]2CC[C@@]3(C)[C@@H](CC[C@@]34CCC(=O)O4)[C@H]12`, the outcome in [1], in assay [2], in [3], in [6], in [7] and in [8] was inactive. For the same compound, the compound was classed as inactive in assay [10], in [11], in assay [12], in [13], in assay [14] and in assay [16]. Also, the outcome in [17], in assay [18] and in assay [19] was inactive. The AC50 in assay [4] was 60.7 µM (active); in [5], 60.3 µM (active); in assay [9], 0.828 µM (active); in [15] it was 67 µM (active).

Regarding `CSC(=O)c1cccc2nnsc12`, the compound was classed as inactive in assay [1], in assay [2], in assay [3], in [4], in [5] and in assay [7]. Further, the outcome in assay [8], in assay [9], in assay [10], in assay [11], in [12] and in assay [13] was inactive. Further, the outcome in [14], in assay [15], in assay [16], in [17], in assay [18] and in assay [19] was inactive. In addition, the AC50 in assay [6] is 50 µM (active).

For the compound `O=C(c1ccc(O)cc1O)c1ccc(O)cc1O`, the compound was classed as inactive in [1], in assay [2], in [3], in [4], in assay [5] and in [6]. The result in [7], in assay [8], in assay [10], in assay [11], in [12] and in assay [13] was inactive. In addition, the compound was classed as inactive in [14], in assay [15], in assay [16], in assay [17], in [18] and in assay [19].

`O=C(O)c1ccccc1`: the compound was classed as inactive in assay [1], in assay [2], in assay [3], in [4], in assay [5] and in assay [6]. Further, the result in assay [7], in assay [8], in assay [10], in [11], in assay [12] and in assay [13] was inactive. In addition, the call in assay [14], in [15], in [16], in assay [17], in assay [18] and in assay [19] was inactive. Besides, the AC50 in assay [6] was 51.2 µM (active).
